About 7,500 (2.1%) of roughly 360,000 compounds were called active. A call without a number means that no potency is given here. Roughly 8% stayed inconclusive and do not appear here. The call rests on the fitted dose curve; in most records, active means well fitted cell-killing curve with a large enough effect; inconclusive means small, poorly fitted or top-dose-only effect, or effect the other way, or another doubt; inactive means no such curve, though single readings can be large or run the other way. Only a selection was taken, and actives are over-represented in it overall.
Assay: qHTS for induction of synthetic lethality in tumor cells producing 2HG: qHTS for the HT-1080-IDH1KD cell line
Settings: HT-1080 IDH1 knockdown viability, ATP luminescence, 48 h; series mostly up to 46.1 µM
Method in brief: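 Cytotoxicity counter-line: IDH1KD HT-1080, 48 h, CellTiter-Glo. Curves classed by r2, magnitude and activity.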
Potency means the concentration at half of the fitted maximal effect.

SMILES | Potency
CN1OC[C@@H]2CN(C(=O)c3cccnc3)[C@H](c3ccc(N4CCCCC4)cc3)C[C@@H]21 | inactive
CC(C)(C)C1CCC(=O)N2CCC[C@]2(c2ccccc2)C1 (some centres undefined) | inactive
CCc1nc2ccc(C(=O)Nc3ccc(OC)c(OC)c3)cn2c1N(C)C(=O)c1cccc(OC)c1 | inactive
O=C(Nc1cccc2ccccc12)NC1CC1 | inactive
CCCNC(=O)c1cc(C2CCCCN2S(=O)(=O)c2cn(C)cn2)on1 (centres undefined) | inactive
Nc1nonc1-c1nc2ccccc2n1Cc1ccc(F)cc1 | inactive
CCOC(=O)C1CCCN(C(=O)c2ccc(N(C)C)cc2)CC1 (centres undefined) | inactive
Cc1nc(N2CCN(c3ccccn3)CC2)c2c(C)c(C(=O)Nc3ccc(F)c(Cl)c3)sc2n1 | inactive
COc1ccc(-n2cc(CN(C)Cc3n[nH]c(=O)[nH]3)c(-c3cccc(F)c3)n2)cc1 | inactive
O=C(CCC(=O)N/N=C/c1ccc(Br)o1)N/N=C/c1ccc(Br)o1 | inactive
C[C@H]1CN([C@@H](C)CO)C(=O)CCCn2cc(nn2)CO[C@@H]1CN(C)S(=O)(=O)c1cccs1 | inactive
O=C1/C(=C\c2cccnc2)CN(Cc2ccccc2)C/C1=C\c1cccnc1 | 1.84 µM (active)
COc1cc2nc(N3CCCN(C)CC3)nc(NC(C)C)c2cc1OC | inactive
CC1(C(=O)Nc2ccc3c(c2)OCCO3)CCN1C(=O)Cc1cc(F)ccc1F (centres undefined) | inactive
CCCCCn1c(SCCC(C)C)nc2c1c(=O)[nH]c(=O)n2C | 20.6 µM (active)
O=c1ccc2c(-c3ccccc3S(=O)(=O)O)c3ccc(O)c(O)c3oc-2c1O | 14.6 µM (active)
O=c1[nH]c2ccccc2n1C1CCN(CCOc2ccccc2)CC1 | inactive
Cc1c(/C=N\NC(=O)c2cc3ccccc3o2)c2ccccc2n1C | 18.4 µM (active)
CC1C(=O)N(Cc2cn(CC3CCCCC3)nn2)CCS(=O)(=O)N1Cc1ccc(-c2cccc(N(C)C)c2)cc1 (centres undefined) | inactive
Cc1ccc(-c2cnc(C(O)c3cccc(C)c3C)[nH]2)cc1 (centres undefined) | inactive
CC1(C(=O)NS(=O)(=O)Cc2cccc(Cl)c2)CCN1C(=O)Cc1ccccc1 (centres undefined) | inactive
COc1ccc(C(=O)N[C@H](C(=O)NCc2ccccc2)C(C)C)cc1 | inactive

SMILES | Potency
O=C(Nc1ccc2nc3n(c(=O)c2c1)CCCC3)c1ccc(Cl)nc1 | inactive
CC(C)CC1C(=O)N(Cc2cn(Cc3ccco3)nn2)CCS(=O)(=O)N1Cc1ccc(-c2ccc(Cl)c(Cl)c2)cc1 (centres undefined) | 18.4 µM (active)
OC(c1ccccc1)c1nc(/C=C/c2ccc(C(F)(F)F)cc2)cs1 (centres undefined) | inactive
COc1ccc(/C=N/Nc2ncnc3sc4c(c23)CCCC4)cc1O | 20.6 µM (active)
C[C@@H]1CN([C@@H](C)CO)C(=O)c2cc(NS(C)(=O)=O)ccc2O[C@@H](C)CCCCO[C@H]1CN(C)C(=O)Nc1ccc2c(c1)OCO2 | inactive
COc1ccc(C(=O)C(OP(=O)(OC)OC)c2ccccc2OC)cc1 (centres undefined) | inactive
CC(C)(C)C1CCc2c(sc3nc(SCC(N)=O)nc(N)c23)C1 (centres undefined) | 32.6 µM (active)
CC1=NNC(=O)C1CCC(=O)N/N=C(\C)c1ccc(Cl)cc1 (centres undefined) | inactive
CCOC(=O)c1cnn2c(SC)ncnc12 | inactive
COc1cc(NC(=O)c2cc(-c3ccc(F)cc3OC(C)C)n[nH]2)cc(OC)c1OC | inactive
CC(C)NC(=O)Nc1ccc2c(c1)C(=O)N([C@H](C)CO)C[C@H](C)[C@@H](CN(C)Cc1ccc(C(F)(F)F)cc1)OCCCC[C@@H](C)O2 | inactive
CN1CN(C)c2ccc([N+](=O)[O-])c3cccc1c23 | inactive
COc1cccc(-c2cnc3c(NC(C)=O)cc(-c4cc(F)ccc4OC)cn23)c1 | 9.2 µM (active)
CC(=O)NC1=NN(C(C)=O)C(C)(c2ccc(Cl)s2)S1 (centres undefined) | 2.31 µM (active)
O=C(NCc1ccc(F)cc1F)[C@@H]1CCCN1C(=O)[C@@H]1CCCN1C(=O)c1cccc(Cl)c1 | inactive
Cc1cccc(-n2cc(CN3CCN(C(=O)c4ncn[nH]4)CC3)c(-c3cccc(F)c3)n2)c1 | inactive
CCc1ccc(C2C(C#N)=C(N)Oc3n[nH]c(CC(=O)OC)c32)cc1 (centres undefined) | inactive
CC(Sc1ccc(S(=O)(=O)N2CCN(C)CC2)cn1)C(=O)NC1CCCC(C)C1C (centres undefined) | inactive
COc1ccc(/C=N/NC(=O)C2CC2)c(OC)c1OC | inactive
O=C1c2ccccc2NC(c2ccc(-c3cccc(Cl)c3)o2)N1O (centres undefined) | 20 µM (active)
Nc1nc(Nc2ccccc2F)nc(NC2CCCCC2)c1[N+](=O)[O-] | 18.4 µM (active)
COc1ccc(C(C(O)C(=O)c2c[nH]c3ccccc23)N2CCN(c3ccccc3)CC2)cc1 (centres undefined) | inactive

SMILES | Potency
COc1ccc(/C=N/Nc2cc(N3CCOCC3)nc(C)n2)c(OC)c1 | inactive
Cc1cccc(-c2cnc(C(O)c3ccc4ccccc4c3)[nH]2)c1 (centres undefined) | inactive
COC(=O)c1ccc2nc(-c3ccc(C)cc3)c(Cc3ccc(OC)cc3C)n2c1 | inactive
COc1ccc(CN2CCC(n3nccc3NC(=O)CCCc3ccccc3)CC2)cc1C | 18.4 µM (active)
C[C@]12CC[C@H](O)CC1=CCC1C2CC[C@@]2(C)C1CC[C@@H]2NC(=O)CCC(=O)O (some centres undefined) | inactive
COc1cccc(OCCOc2cccc(/C=N/n3cnnc3)c2)c1 | inactive
CNC(=O)c1ccc(CN(C)C(=O)c2cc(C3CC3)nc3c2cnn3C(C)C)cc1 | inactive
Nc1cccc(-c2cncc(N3CCN(Cc4ccccn4)CC3)n2)c1 | inactive
COc1ccc(C=C2CCC3C(CCCC34OCCO4)C2=O)cc1 (centres undefined) | inactive
CSCc1nnc(NC(=O)c2ccc(S(=O)(=O)N3CCCCC3C)cc2)o1 (centres undefined) | inactive
CCCCNC(=O)C1CCCNC1=O (centres undefined) | inactive
Cc1cc(C)cc(C(=O)NCCN2CCOCC2)c1 | inactive
CCOC(=O)/C(=N\Nc1ccccc1Cl)N(C)C1CCS(=O)(=O)C1 (centres undefined) | inactive
COc1ccc(-c2cc(C(=O)NCCCN3CCOCC3)no2)cc1 | inactive
Cc1ccc(S(=O)(=O)C2(S(=O)(=O)c3ccc(C)cc3)CCCC2)cc1 | 11.6 µM (active)
CC1(C(=O)NCc2ccc3c(c2)OCO3)CCN1CCc1ccccc1 (centres undefined) | inactive
COC(=O)c1cc(NC(=O)Cc2ccccc2[N+](=O)[O-])ccc1Cl | inactive
Cc1cc(NC(=O)c2ccc(F)cc2)ccc1NC(=O)c1ccco1 | inactive
CC1(C(=O)NS(=O)(=O)c2cccs2)CCN1C(=O)Cc1ccc(-c2ccccc2)cc1 (centres undefined) | inactive
C[C@H]1CN([C@@H](C)CO)C(=O)CCCn2cc(nn2)CO[C@@H]1CN(C)S(=O)(=O)c1cccc(C#N)c1 | inactive

Source: PubChem BioAssay AID686971 (National Center for Advancing Translational Sciences (NCATS), 2013)
